Results taken from the supplement of paper PMC9262897, “Low-cost anti-mycobacterial drug discovery using engineered E. coli” (Nature Communications, 2022).
Counter-ions that a name gives are not always drawn. ± gives the standard deviation of the averaged measurements.

How the values were obtained:
Test in all cases: growth (OD600 after 10 h); higher = more growth (less inhibition)
[1] = test system: E. coli TESEC Alr+ wild-type control; conditions: compound 0.1 mM; raw OD600 reference: median of DMSO wells 0.241, cell-free background 0.041
Protocol: (§1)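 TESEC Mtb Alr E. coli, or the Alr+ wild-type control, in 384-well plates with Prestwick library compounds at 0.1 mM and 1% DMSO, across arabinose induction levels of 1E3 to 1E7 nM. Growth is read as OD600 after 10 h at 37 °C in triplicate biological replicates.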

E. coli TESEC Mtb Alr [2] = conditions: compound 0.1 mM
Protocol: as §1

E. coli TESEC Mtb Asd = conditions: compound 0.1 mM
Protocol: (§2)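 TESEC E. coli strains in which the native enzyme is deleted and replaced by arabinose-inducible Mtb Asd, DapB, CysH or TrpD, each grown in its selective medium. Strains were screened against the Prestwick library at 0.1 mM and 1% DMSO in 384-well format at low and high arabinose induction. Growth is read as OD600 after 10 h in triplicate.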

[3] = test system: E. coli TESEC Alr+ wild-type control; conditions: compound 0.1 mM; raw OD600 reference: median of DMSO wells 0.49, cell-free background 0.052
Protocol: (§3)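 TESEC Mtb Alr E. coli (ΔaraC ΔtolC ΔentC Δalr ΔdadX, arabinose-inducible Mtb Alr) or the Alr+ wild-type control strain, grown in defined M9-fructose medium without D-alanine in 96-well plates with Prestwick library compounds at 0.1 mM and 1% DMSO. Low Alr induction is 0.1 µM arabinose and high induction is 10 mM arabinose.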

E. coli TESEC Mtb Alr [4] = conditions: compound 0.1 mM; remark: listed apart in the source
Protocol: as §3

E. coli TESEC Mtb DapB = conditions: compound 0.1 mM
Protocol: as §2

[5] = arabinose 1000 nM, raw OD600 reference: median of DMSO wells 0.294, cell-free background 0.041
[6] = arabinose 10000 nM, raw OD600 reference: median of DMSO wells 0.264, cell-free background 0.041
[7] = arabinose 100000 nM, raw OD600 reference: median of DMSO wells 0.201, cell-free background 0.041
[8] = arabinose 1000000 nM, raw OD600 reference: median of DMSO wells 0.193, cell-free background 0.041
[9] = arabinose 10000000 nM, raw OD600 reference: median of DMSO wells 0.146, cell-free background 0.041
[10] = arabinose induction (level): High, raw OD600 reference: median of DMSO wells 0.331, cell-free background 0.041
[11] = arabinose induction (level): Low, raw OD600 reference: median of DMSO wells 0.417, cell-free background 0.041
[12] = arabinose 100 nM, raw OD600 reference: median of DMSO wells 0.413, cell-free background 0.052
[13] = arabinose 10000000 nM, raw OD600 reference: median of DMSO wells […], cell-free background 0.052
[14] = arabinose induction (level): High, raw OD600 reference: median of DMSO wells […], cell-free background 0.041
[15] = arabinose induction (level): Low, raw OD600 reference: median of DMSO wells 0.227, cell-free background 0.041

| SMILES | growth [1] | growth (E. coli TESEC Mtb Alr [2]; [5]) | growth (E. coli TESEC Mtb Alr [2]; [6]) | growth (E. coli TESEC Mtb Alr [2]; [7]) | growth (E. coli TESEC Mtb Alr [2]; [8]) | growth (E. coli TESEC Mtb Alr [2]; [9]) | growth (E. coli TESEC Mtb Asd; [10]) | growth (E. coli TESEC Mtb Asd; [11]) | growth [3] | growth (E. coli TESEC Mtb Alr [4]; [12]) | growth (E. coli TESEC Mtb Alr [4]; [13]) | growth (E. coli TESEC Mtb DapB; [14]) | growth (E. coli TESEC Mtb DapB; [15]) |
| --- | --- | --- | --- | --- | --- | --- | --- | --- | --- | --- | --- | --- | --- |
| COc1ccc(CCN(C)CCCC(C#N)(c2ccc(OC)c(OC)c2)C(C)C)cc1OC (configuration not stated) [Verapamil hydrochloride] | 0.185 ± 0.0071 | 0.25 ± 0.0055 | 0.27 ± 0.0044 | 0.195 ± 0.0032 | 0.116 ± 0.0045 | 0.149 ± 0.0027 | 0.243 ± 0.048 | 0.346 ± 0.095 | 0.461 ± 0.022 | 0.409 ± 0.005 | 0.258 ± 0.014 |  |  |
| CC(=O)O[C@]1(C(C)=O)CC[C@H]2[C@@H]3C=C(C)C4=CC(=O)CC[C@@H]4[C@H]3CC[C@@]21C [Nomegestrol acetate] | 0.1345 ± 0.001 | 0.127 ± 0.02 | 0.0606 ± 0.0005 | 0.124 ± 0.0062 | 0.061 ± 0.0017 | 0.0997 ± 0.0051 | 0.126 ± 0.018 | 0.104 ± 0.0027 | 0.14 ± 0.0081 | 0.229 ± 0.082 | 0.0935 ± 0.015 |  |  |
| C#C[C@]1(O)CC[C@H]2[C@@H]3[C@H](C)CC4=C(CCC(=O)C4)[C@H]3CC[C@@]21C [Tibolone] | 0.141 ± 0.0097 | 0.162 ± 0.017 | 0.155 ± 0.031 | 0.15 ± 0.021 | 0.0695 ± 0.00095 | 0.148 ± 0.0066 | 0.167 ± 0.036 | 0.316 ± 0.047 |  | 0.362 ± 0.046 | 0.137 ± 0.003 | 0.17 ± 0.0045 | 0.172 ± 0.0081 |
| N#Cc1ccc(C(c2ccc(C#N)cc2)n2cncn2)cc1 [Letrozole] | 0.2404 ± 0.0017 | 0.308 ± 0.006 | 0.253 ± 0.0064 | 0.243 ± 0.028 | 0.16 ± 0.0045 | 0.146 ± 0.0044 | 0.243 ± 0.06 | 0.356 ± 0.086 | 0.502 ± 0.046 | 0.394 ± 0.016 | 0.309 ± 0.016 |  |  |
| CC(C)CC(=O)N[C@H](C(=O)N[C@H](C(=O)N[C@@H](CC(C)C)[C@@H](O)CC(=O)N[C@@H](C)C(=O)N[C@@H](CC(C)C)[C@@H](O)CC(=O)O)C(C)C)C(C)C [Pepstatin A] | 0.226 ± 0.0077 | 0.307 ± 0.0049 | 0.271 ± 0.0051 | 0.234 ± 0.043 | 0.202 ± 0.02 | 0.15 ± 0.0034 | 0.419 ± 0.028 | 0.427 ± 0.064 | 0.468 ± 0.053 | 0.412 ± 0.005 | 0.345 ± 0.036 |  |  |
| CCOc1ccccc1OCC1CNCCO1 (configuration not stated) [Viloxazine hydrochloride] | 0.236 ± 0.0043 | 0.294 ± 0.023 | 0.273 ± 0.0049 | 0.193 ± 0.011 | 0.196 ± 0.01 | 0.135 ± 0.0069 | 0.251 ± 0.022 | 0.386 ± 0.012 | 0.539 ± 0.074 | 0.406 ± 0.011 | 0.366 ± 0.0079 |  |  |
| C[N+]1(C)CCC(=C(c2ccccc2)c2ccccc2)CC1 [Diphemanil methylsulfate] | 0.206 ± 0.0076 | 0.289 ± 0.01 | 0.255 ± 0.01 | 0.197 ± 0.013 | 0.16 ± 0.014 | 0.153 ± 0.0035 | 0.203 ± 0.027 | 0.352 ± 0.065 |  | 0.4115 ± 0.0028 | 0.36 ± 0.015 | 0.187 ± 0.015 | 0.25 ± 0.028 |
| O=C(CCCN1CCC(O)(c2ccc(Cl)cc2)CC1)c1ccc(F)cc1 [Haloperidol] | 0.216 ± 0.0039 | 0.265 ± 0.012 | 0.273 ± 0.0054 | 0.192 ± 0.015 | 0.172 ± 0.0034 | 0.14 ± 0.0019 | 0.395 ± 0.047 | 0.452 ± 0.028 |  | 0.4348 ± 0.0041 | 0.239 ± 0.012 | 0.187 ± 0.0073 | 0.248 ± 0.034 |
| CCOC(=O)O[C@]1(C(=O)COC(=O)CC)CC[C@H]2[C@@H]3CCC4=CC(=O)C=C[C@]4(C)[C@H]3[C@@H](O)C[C@@]21C [Prednicarbate] | 0.201 ± 0.0033 | 0.268 ± 0.0098 | 0.271 ± 0.0029 | 0.269 ± 0.025 | 0.199 ± 0.012 | 0.174 ± 0.013 | 0.438 ± 0.024 | 0.37 ± 0.053 | 0.38 ± 0.015 | 0.401 ± 0.0095 | 0.28 ± 0.027 |  |  |
| CC(C)NC[C@H](O)COc1ccc(CC(N)=O)cc1 [(S)-(-)-Atenolol] | 0.244 ± 0.0056 | 0.288 ± 0.016 | 0.2708 ± 0.0025 | 0.214 ± 0.04 | 0.184 ± 0.0026 | 0.1491 ± 0.0014 | 0.287 ± 0.095 | 0.343 ± 0.051 | 0.528 ± 0.092 | 0.413 ± 0.01 | 0.341 ± 0.022 |  |  |
| COc1ccc2c3c1O[C@H]1C[C@@H](O)C=C[C@@]31CCN(C)C2 [Galanthamine hydrobromide] | 0.249 ± 0.0042 | 0.291 ± 0.0095 | 0.245 ± 0.0045 | 0.218 ± 0.014 | 0.161 ± 0.0075 | 0.1382 ± 0.00072 | 0.229 ± 0.0098 | 0.376 ± 0.094 |  | 0.409 ± 0.01 | 0.34 ± 0.022 | 0.186 ± 0.012 | 0.195 ± 0.016 |
| CC(C)[N+](C)(CCOC(=O)C1c2ccccc2Oc2ccccc21)C(C)C [Propantheline bromide] | 0.169 ± 0.0072 | 0.231 ± 0.025 | 0.269 ± 0.0034 | 0.155 ± 0.0034 | 0.153 ± 0.0025 | 0.132 ± 0.0019 | 0.233 ± 0.051 | 0.417 ± 0.047 | 0.644 ± 0.057 | 0.406 ± 0.011 | 0.32773 ± 0.00025 |  |  |
| CC(C)NC[C@@H](O)COc1cccc2ccccc12 [(R)-Propranolol hydrochloride] | 0.205 ± 0.01 | 0.262 ± 0.0043 | 0.291 ± 0.0066 | 0.186 ± 0.015 | 0.216 ± 0.028 | 0.142 ± 0.0024 | 0.263 ± 0.076 | 0.2622 ± 0.0023 | 0.58 ± 0.019 | 0.4273 ± 0.0035 | 0.326 ± 0.012 |  |  |
| CCC[C@@H]1C[C@@H](C(=O)N[C@@H]([C@H]2O[C@H](SC)[C@H](O)[C@@H](O)[C@H]2O)[C@@H](C)O)N(C)C1 [Lincomycin hydrochloride] | 0.0958 ± 0.0084 | 0.122 ± 0.011 | 0.086 ± 0.003 | 0.113 ± 0.0046 | 0.0692 ± 0.0033 | 0.0731 ± 0.00091 | 0.151 ± 0.017 | 0.204 ± 0.02 | 0.486 ± 0.057 | 0.443 ± 0.0099 | 0.12 ± 0.019 |  |  |
| N[C@@H](Cc1cc(I)c(Oc2ccc(O)c(I)c2)c(I)c1)C(=O)O [Liothyronine] | 0.18 ± 0.012 | 0.211 ± 0.012 | 0.2 ± 0.0047 | 0.177 ± 0.0039 | 0.134 ± 0.0031 | 0.162 ± 0.003 | 0.32 ± 0.038 | 0.152 ± 0.017 | 0.36 ± 0.023 | 0.373 ± 0.035 | 0.272 ± 0.015 |  |  |
| N=C(N)NC(=N)NCCc1ccccc1 [Phenformin hydrochloride] | 0.2497 ± 0.002 | 0.279 ± 0.014 | 0.274 ± 0.0079 | 0.2 ± 0.02 | 0.186 ± 0.0089 | 0.137 ± 0.0039 | 0.378 ± 0.07 | 0.405 ± 0.067 | 0.469 ± 0.053 | 0.416 ± 0.0069 | 0.3729 ± 0.003 |  |  |
| CCCC(CCC)C(=O)O [Valproic acid] | 0.241 ± 0.0026 | 0.293 ± 0.0086 | 0.2722 ± 0.00032 | 0.22 ± 0.02 | 0.22 ± 0.0036 | 0.137 ± 0.0016 | 0.416 ± 0.018 | 0.404 ± 0.047 | 0.478 ± 0.035 | 0.41 ± 0.01 | 0.358 ± 0.022 |  |  |
| Nc1ccc(S(=O)(=O)Nc2nccs2)cc1 [Sulfathiazole] | 0.244 ± 0.013 | 0.275 ± 0.013 | 0.203 ± 0.0029 | 0.202 ± 0.029 | 0.125 ± 0.0031 | 0.142 ± 0.006 | 0.377 ± 0.045 | 0.384 ± 0.032 | 0.5194 ± 0.0026 | 0.422 ± 0.013 | 0.343 ± 0.02 |  |  |
